Measurements from PubChem BioAssay.
For part of these data: Results with a measured potency or affinity are listed apart. Calls of active or inactive are those of the source. Unless noted, how the calls were made is not given here.

How the values were obtained:
[1] = antimalarial activity against Dd2 strain (AID 2302;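 active means growth inhibition above 50% at the single 2 µM test dose, taken to imply half-maximal potency below 2 µM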;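 further: 0% = DMSO untreated growth and 100% = chloroquine plus artemisinin killed control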); conditions: P. falciparum Dd2 in RBCs, LDH growth readout, 72 h; at 2 µM; stronger effect = higher value
[2] = HepG2 cytotoxicity, primary screen, cytotoxicity control for P. falciparum antimalarial project, cell-based, ATP luminescence (AID 2303;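 active means inhibition above 50%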;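 further: 0% = DMSO wells and 100% = digitonin-killed cells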); conditions: HepG2 viability, 24-48 h, at 10 µM, stronger effect = higher value
[3] = target: L-lactate dehydrogenase (Plasmodium falciparum (isolate CDC / Honduras)) (UniProt Q27743); assay: PfLDH activity inhibition – cell lysate, 3D7 strain, counter-screen for P. falciparum growth inhibition project (AID 2304);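 further: 0% = vehicle and 100% = reference inhibitor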; conditions: P. falciparum 3D7 crude extract, LDH APAD/NBT absorbance; at 2 µM; stronger effect = higher value
Sequence of L-lactate dehydrogenase (Plasmodium falciparum (isolate CDC / Honduras)) (Q27743 whole entry, looked up): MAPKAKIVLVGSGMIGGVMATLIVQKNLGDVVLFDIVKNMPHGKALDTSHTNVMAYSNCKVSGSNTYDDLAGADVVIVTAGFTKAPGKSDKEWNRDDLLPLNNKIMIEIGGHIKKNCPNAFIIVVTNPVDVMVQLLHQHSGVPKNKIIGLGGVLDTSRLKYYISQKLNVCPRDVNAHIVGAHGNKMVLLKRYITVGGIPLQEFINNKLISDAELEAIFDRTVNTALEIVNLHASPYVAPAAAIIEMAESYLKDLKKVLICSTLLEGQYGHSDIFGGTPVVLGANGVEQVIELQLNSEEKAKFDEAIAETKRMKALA

[4] = inhibition of 3D7 malaria parasite growth – strain 3D7 (AID 2306);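 further: 0% = DMSO wells and 100% = chloroquine plus artemisinin control wells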; conditions: P. falciparum 3D7 erythrocytic growth, LDH absorbance, 72 h; at 2 µM; stronger effect = higher value
[5] = target: Calcium-dependent protein kinase 1 (Plasmodium falciparum (isolate 3D7)) (UniProt P62344); assay: PfCDPK1 kinase inhibitors, biochemical, TCAMS library (AID 1159585; cut-off not given, nearly all actives have IC50 up to about 0.98 µM;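 further: inhibitors leave more ATP so luminescence rises with inhibition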); conditions: recombinant PfCDPK1, Kinase-Glo ATP depletion luminescence
Sequence of Calcium-dependent protein kinase 1 (Plasmodium falciparum (isolate 3D7)) (P62344 whole entry, looked up): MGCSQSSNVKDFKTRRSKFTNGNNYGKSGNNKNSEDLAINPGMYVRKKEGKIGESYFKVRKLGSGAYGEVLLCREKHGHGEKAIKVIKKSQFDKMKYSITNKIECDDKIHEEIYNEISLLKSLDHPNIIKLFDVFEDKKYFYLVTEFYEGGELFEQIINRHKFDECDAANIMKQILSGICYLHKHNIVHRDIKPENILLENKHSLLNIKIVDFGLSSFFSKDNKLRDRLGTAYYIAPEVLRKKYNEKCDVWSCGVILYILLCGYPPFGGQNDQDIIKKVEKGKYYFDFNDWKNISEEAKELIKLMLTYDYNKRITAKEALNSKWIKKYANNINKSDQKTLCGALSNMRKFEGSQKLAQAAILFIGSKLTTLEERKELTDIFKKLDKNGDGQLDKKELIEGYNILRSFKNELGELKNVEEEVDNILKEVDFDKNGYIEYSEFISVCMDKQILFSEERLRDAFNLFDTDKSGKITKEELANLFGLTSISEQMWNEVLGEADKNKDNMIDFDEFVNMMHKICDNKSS

[6] = target: Plasmodium falciparum protein kinase 6 (PK6, PF3D7_1337100) (UniProt Q8IDW1); assay: PfPK6 kinase inhibitors, biochemical, TCAMS library (AID 1159586); conditions: recombinant PfPK6, Kinase-Glo ATP depletion luminescence
Sequence of Plasmodium falciparum protein kinase 6 (PK6, PF3D7_1337100) (Q8IDW1 1-305): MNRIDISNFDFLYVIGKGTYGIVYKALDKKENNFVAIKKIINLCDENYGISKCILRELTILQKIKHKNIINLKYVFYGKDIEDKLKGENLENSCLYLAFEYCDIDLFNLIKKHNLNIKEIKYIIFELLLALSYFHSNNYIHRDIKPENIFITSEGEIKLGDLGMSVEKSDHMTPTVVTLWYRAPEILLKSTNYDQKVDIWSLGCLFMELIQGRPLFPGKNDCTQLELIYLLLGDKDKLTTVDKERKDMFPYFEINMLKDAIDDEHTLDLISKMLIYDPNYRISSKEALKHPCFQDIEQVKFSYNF

[7] = target: Protein kinase 7 (PK7), Plasmodium falciparum 3D7 (PF3D7_0213400) (UniProt Q7YTF7); assay: inhibition of Plasmodium PK7 catalytic activity – biochemical, TCAMS antimalarial set, Kinase-Glo luminescence (AID 1159587); conditions: recombinant PfPK7, Kinase-Glo ATP depletion luminescence
Sequence of Protein kinase 7 (PK7), Plasmodium falciparum 3D7 (PF3D7_0213400) (Q7YTF7 1-343): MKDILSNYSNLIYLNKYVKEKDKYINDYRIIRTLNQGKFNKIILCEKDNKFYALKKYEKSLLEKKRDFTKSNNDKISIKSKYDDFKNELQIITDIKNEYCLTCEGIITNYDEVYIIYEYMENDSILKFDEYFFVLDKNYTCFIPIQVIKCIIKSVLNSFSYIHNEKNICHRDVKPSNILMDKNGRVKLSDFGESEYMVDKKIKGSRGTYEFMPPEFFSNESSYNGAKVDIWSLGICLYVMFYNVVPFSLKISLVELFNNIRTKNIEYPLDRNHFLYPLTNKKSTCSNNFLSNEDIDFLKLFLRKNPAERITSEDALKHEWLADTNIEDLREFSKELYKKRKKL

[8] = target: Calcium-dependent protein kinase 4 (Plasmodium falciparum (isolate 3D7)) (UniProt Q8IBS5); assay: PfCDPK4 kinase inhibitors, biochemical, TCAMS library (AID 1159588; cut-off not given, nearly all actives have IC50 up to about 0.91 µM); conditions: recombinant PfCDPK4, Kinase-Glo ATP depletion luminescence
Sequence of Calcium-dependent protein kinase 4 (Plasmodium falciparum (isolate 3D7)) (Q8IBS5 whole entry, looked up): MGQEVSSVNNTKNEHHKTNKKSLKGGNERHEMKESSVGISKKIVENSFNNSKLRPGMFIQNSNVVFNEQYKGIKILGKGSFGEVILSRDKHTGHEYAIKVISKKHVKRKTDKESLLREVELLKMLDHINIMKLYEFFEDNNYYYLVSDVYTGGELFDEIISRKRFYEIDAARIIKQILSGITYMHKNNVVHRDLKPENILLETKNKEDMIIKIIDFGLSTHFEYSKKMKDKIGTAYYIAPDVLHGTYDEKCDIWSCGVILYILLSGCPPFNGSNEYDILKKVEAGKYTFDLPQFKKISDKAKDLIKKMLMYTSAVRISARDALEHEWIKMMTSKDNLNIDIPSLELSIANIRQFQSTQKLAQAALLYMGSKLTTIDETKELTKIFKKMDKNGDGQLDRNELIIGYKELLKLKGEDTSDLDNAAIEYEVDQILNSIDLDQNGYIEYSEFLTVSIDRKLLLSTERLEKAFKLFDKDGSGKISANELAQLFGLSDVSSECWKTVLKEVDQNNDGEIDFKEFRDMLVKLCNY

O=C(NCCCN1CCCC1=O)NCc1ccccc1
active: growth inhibition [4] 99%
inactive: growth inhibition [1] 4% | inhibition [2] 8% | inhibition [3] 3% | outcome [5] | outcome [6] | outcome [7] | outcome [8]

CC(C)(C)NC(=O)c1ccc(Oc2ccc(OC(F)(F)F)cc2)c(NC(=O)C(C)(C)C)c1
active: growth inhibition [4] 89%
inactive: growth inhibition [1] 2% | inhibition [2] -11% | inhibition [3] 3% | outcome [5] | outcome [6] | outcome [7] | outcome [8]

COc1c(C2CCN(CCN3CCC(NC(=O)c4ccc(-c5ccc(C(F)(F)F)cc5)cc4)CC3)CC2)ccc2c1CCCC2
active: growth inhibition [4] 82%
inactive: growth inhibition [1] 35% | inhibition [2] 42% | inhibition [3] 0% | outcome [5] | outcome [6] | outcome [7] | outcome [8]
